Measurements taken from PubChem BioAssay AID1345085 (National Center for Advancing Translational Sciences (NCATS), 2018).
Inconclusive results are not listed. Unmarked numbers belong to inactive results. Calls of active or inactive are those of the source. Calls come from the whole dose curve; as a rule, active = well fitted cell-killing curve with a large enough effect; inconclusive = small, poorly fitted or top-dose-only effect, or effect the other way; inactive = no such curve, though single readings can be large or run the other way.
% is set by controls: 0 for no effect and ±100 for the full control effect; potency is the fitted concentration of half-maximal effect.
Note: nearly all actives have a fitted effect of over 55% in size.

The compounds below were run on CAOV3 (assay: Confirmatory qHTS for gynecologic anti-cancer compounds from libraries of approved drugs and bioactive compounds). Conditions: gynecologic cancer cell panel viability, ATPlite luminescence, 48 h; series mostly up to 57.6 µM; activity change, negative = viability loss: at the top concentration.
Procedure, shortened: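 Cells (1,000/well) plated 16 h, then exposed 48 h at 37 °C to 11 concentrations (1:3) from 57.5 uM to 0.977 nM. Viability by ATPlite luminescence after 15 min; IC50 derived, with HEK 293T used for selectivity index.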
For `CCOc1ccc(Nc2nc(-c3c(C)nc4ccccn34)cs2)cc1`, the “activity change, negative = viability loss” value was -9.28%.
For `CCS(=O)(=O)c1cccc(-c2cc(C(=O)NC3CCN(C)CC3)c(C)c3[nH]c4ncc(C)cc4c23)c1`, the Potency was 0.672 µM (active).
For `CC(C)c1nn(-c2c(Cl)cccc2Cl)c2nc(Cc3ccc(OCCO)cc3)[nH]c(=O)c12`, the “activity change, negative = viability loss” value was -3.9%.
For `Cc1cc(C2CCCCC2)n(O)c(=O)c1`, the Potency was 12.5 µM (active).
With `CN(C)C1CCN(C(=O)c2ccc(NC(=O)Nc3nc(N4CCOCC4)nc(N4CCOCC4)n3)cc2)CC1` the Potency was 0.611 µM (active).
With `CCN1CCN(Cc2ccc(Nc3ncc(F)c(-c4cc(F)c5nc(C)n(C(C)C)c5c4)n3)nc2)CC1` the “activity change, negative = viability loss” value was -8.37%.
`COc1cc2nccc(Oc3ccc(NC(=O)C4(C(=O)Nc5ccc(F)cc5)CC4)cc3)c2cc1OC` was tested, and the Potency was 21.7 µM (active).
In the case of `CCOc1cc2ncc(C#N)c(Nc3ccc(F)c(Cl)c3)c2cc1NC(=O)/C=C/CN(C)C`, the Potency is reported as 19.3 µM (active).
For `CNc1nccc(-c2cccnc2Oc2cc(C(=O)Nc3cccc(C(F)(F)F)c3)ccc2C)n1`, the Potency was 24.3 µM (active).
For `Cc1cc(SCc2sc(-c3ccc(C(F)(F)F)cc3)nc2C)ccc1OCC(=O)O`, the “activity change, negative = viability loss” value was 6.68%.
With `Cn1cc(-c2[nH]c3cc(NC(=O)[C@H](N)C4CCCCC4)cc4c3c2C=NNC4=O)cn1` the Potency was 3.85 µM (active).
`O=C1c2c(O)ccc(O)c2C(=O)c2c(NCCNCCO)ccc(NCCNCCO)c21` was tested, and the Potency was 3.85 µM (active).
For `COc1ccccc1N1CCN(CC(O)COc2cccc3ccccc23)CC1` (centres undefined), the “activity change, negative = viability loss” value was -3.71%.
In the case of `CCC1C(=O)N(C)c2cnc(Nc3ccc(C(=O)NC4CCN(C)CC4)cc3OC)nc2N1C1CCCC1` (centres undefined), the Potency is reported as 4.85 µM (active).
In the case of `Cc1ccc(C(=O)N(CCCN)C(c2nc3cc(Cl)ccc3c(=O)n2Cc2ccccc2)C(C)C)cc1` (centres undefined), the Potency is reported as 17.2 µM (active).
`Cn1c(=O)c(-c2c(Cl)cccc2Cl)cc2cnc(Nc3cccc(C(=O)O)c3)nc21` was tested, and the Potency was 2.73 µM (active).
With `COCCOc1ccc2c(c1)ncn2-c1ccc2cccc(N3CCC(N)CC3)c2n1` the “activity change, negative = viability loss” value was -10.6%.
In the case of `COc1ccc(CCC(=O)c2c(O)cc(O[C@@H]3O[C@H](CO)[C@@H](O)[C@H](O)[C@H]3O[C@@H]3O[C@@H](C)[C@H](O)[C@@H](O)[C@H]3O)cc2O)cc1O`, the “activity change, negative = viability loss” value is reported as 12.1%.
With `COc1cc2c(Oc3ccc(-c4cnc(Nc5ccc(F)cc5)n(C)c4=O)cc3F)ccnc2cc1OCCCN1CCOCC1` the Potency was 19.3 µM (active).
For `CC(=O)Nc1cccc(-n2c(=O)n(C3CC3)c(=O)c3c(Nc4ccc(I)cc4F)n(C)c(=O)c(C)c32)c1`, the “activity change, negative = viability loss” value was -0.209%.
`CNc1nc(Nc2ccc(C(=O)N3CCOCC3)cc2OC)ncc1Cl` was tested, and the “activity change, negative = viability loss” value was 10.9%.
In the case of `C=CC(=O)Nc1cccc(Oc2nc(Nc3ccc(N4CCN(C)CC4)cc3)ncc2Cl)c1`, the Potency is reported as 19.3 µM (active).
For `COc1ccc2c(c1OC)C(=O)O[C@@H]2[C@H]1c2c(cc3c(c2OC)OCO3)CCN1C`, the “activity change, negative = viability loss” value was 12.3%.
Compound `Cc1cnc(CNC(=O)c2c(=O)c3ccc(N4CCCN(C)CC4)nc3n3c2sc2ccccc23)cn1` has an activity change, negative = viability loss of 22.5% [at 10.7 µM].
For `COc1ccc2c(c1)c(CC(=O)O)c(C)n2C(=O)c1ccc(Cl)cc1`, the “activity change, negative = viability loss” value was 11.3%.
In the case of `OC[C@H]1O[C@@H](n2cnc3c(=S)nc[nH]c32)[C@H](O)[C@@H]1O`, the Potency is reported as 1.37 µM (active).
For `Cn1cnc2c(F)c(Nc3ccc(Br)cc3Cl)c(C(=O)NOCCO)cc21`, the “activity change, negative = viability loss” value was -18.7%.
In the case of `CN(C)C/C=C/C(=O)Nc1cc2c(Nc3ccc(F)c(Cl)c3)ncnc2cc1OC1CCOC1` (centres undefined), the Potency is reported as 10.9 µM (active).
`COc1c(C)c2c(c(O)c1C/C=C(\C)CCC(=O)OCCN1CCOCC1)C(=O)OC2` was tested, and the “activity change, negative = viability loss” value was -0.748%.
In the case of `O=C(NOCC1CC1)c1ccc(F)c(F)c1Nc1ccc(I)cc1Cl`, the “activity change, negative = viability loss” value is reported as 0.245%.
For `CC(C)C[C@H](NC(=O)[C@H](CCc1ccccc1)NC(=O)CN1CCOCC1)C(=O)N[C@@H](Cc1ccccc1)C(=O)N[C@@H](CC(C)C)C(=O)[C@@]1(C)CO1`, the Potency was 3.06 µM (active).
In the case of `Cc1ccc(-n2[nH]c(C)c(N=Nc3cccc(-c4cccc(C(=O)O)c4)c3O)c2=O)cc1C`, the Potency is reported as 27.3 µM (active).
`CS(=O)(=O)c1ccc(-c2cnc(N)c(C(=O)Nc3ccccc3)n2)cc1` was tested, and the “activity change, negative = viability loss” value was -10.9%.
For `COc1ccc(OC)c(-c2nnc3ccc(-c4ccc(OC)c(O[C@@H]5CCOC5)c4)nn23)c1`, the Potency was 8.63 µM (active).
